Source: PubChem (National Center for Advancing Translational Sciences (NCATS))
Hits are enriched below; roughly 14% of the tested compounds scored in any of these assays.
HCMV inh – human cytomegalovirus inhibition; HFF cells, HCMV-luciferase reporter, 72 h; stronger effect = lower value; 410,000 compounds, 4.5% hits; activity change, negative = inhibition, % at 57.5 µM; in the data active = activity change below about -60%; inconclusive = no clear call, values can overlap the other calls; inactive = above about -39%
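Inhibition of viral replication was scored as loss of reporter luminescence in HFFs infected with HCMV-luciferase (MOI 1 PFU/cell) for 72 h; compounds tested at 2 doses, normalized to buffer and Salinomycin controls.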
Sm TGR block – blocks Schistosoma mansoni thioredoxin glutathione reductase; Q962Y6; purified TGR, DTNB reduction, TNB absorbance 405 nm; Potency, µM (series often up to 114 µM), actives largely listed as inhibitors; 360,000 compounds, 3% hits; AID 485364; note: nearly all actives have a fitted effect of over 60% in size
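First, TGR (20 nM dispensed) and NADPH were mixed with compound. Second, a 15 min room-temperature incubation followed. Third, further NADPH and then DTNB were added to start the reaction. Finally, TNB absorbance was monitored kinetically.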
FBPA Giardia inh – inhibitors of Giardia lamblia fructose-1,6-bisphosphate aldolase; Potency, µM (highest dose often 59.6 µM), most hits filed as inhibitors; purified Giardia FBPA; 290,000 compounds, 0.71% hits; note: nearly all actives have a fitted effect of over 55% in size
Target sequence (A8B2U2 whole entry, looked up): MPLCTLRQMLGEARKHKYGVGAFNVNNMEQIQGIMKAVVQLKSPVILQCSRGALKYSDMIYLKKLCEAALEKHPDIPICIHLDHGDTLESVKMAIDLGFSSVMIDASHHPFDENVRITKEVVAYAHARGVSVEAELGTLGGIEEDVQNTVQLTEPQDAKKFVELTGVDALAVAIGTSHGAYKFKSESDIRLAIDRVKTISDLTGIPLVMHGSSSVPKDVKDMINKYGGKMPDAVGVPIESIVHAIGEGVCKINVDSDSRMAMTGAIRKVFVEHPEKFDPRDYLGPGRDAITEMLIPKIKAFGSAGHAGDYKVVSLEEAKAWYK
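40 nM FBPA preincubated 10 min at RT with compound (up to 57.5 uM final), then substrate plus GAPDH/TPI/NAD/arsenate coupling and diaphorase/resazurin added. Fluorescence read after 20 min at RT, 525/598 nm.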
Pf growth 48h – inhibits P. falciparum growth in the first generation, 48 h; Potency, µM (highest dose often 28.7 µM), usual class: inhibitors; AID 504832; 310,000 compounds, 5.9% hits; P. falciparum luciferase growth in erythrocytes, 48 h
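Read-out is firefly luciferase luminescence from an integrated reporter in P. falciparum, so falling signal marks reduced parasite growth. Infected erythrocytes were at 2% hematocrit and 0.1% parasitemia (final) in Albumax-supplemented RPMI 1640.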
Pf growth 96h – P. falciparum growth inhibition at 96 hours; P. falciparum luciferase reporter growth, 96 h; Potency, µM (series often up to 28.7 µM), actives largely listed as inhibitors; 320,000 compounds, 6.9% hits; AID 504834
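Cell-based qHTS: luciferase-tagged P. falciparum in erythrocytes (2% hematocrit, 0.05% parasitemia final) incubated with compounds for 96 hours, 37 C, 5% CO2; luciferase detection reagent then added and luminescence measured.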
Numbers stand for hits; 0 = inactive; ? = inconclusive; - = no result given; [ ] = remark or other dose. Unless noted, calls come from the whole dose curve; as a rule, active = well fitted curve in the direction sought with a large enough effect; inconclusive = small, poorly fitted or top-dose-only effect, or another doubt; inactive = no such curve, though single readings can be large; an effect the other way counts as inactive or inconclusive.

SMILES | HCMV inh | Sm TGR block | FBPA Giardia inh | Pf growth 48h | Pf growth 96h
Cc1occc1-c1nnc(SCC(=O)N2c3ccccc3CCc3ccccc32)n1C | 0 | 0 | 0 | 7.38µM | -
COc1ccc(NC(=O)c2c(NCc3ccc(N(C)C)cc3)sc3c2CCC3)cc1 | 0 | 32µM | - | - | -
CCCN1CCN(CC2=C(C(=O)OCC)C(c3ccc(Cl)cc3)NC(=O)N2)CC1 (stereo unspecified) | 0 | 0 | - | - | -
COc1ccc(/C=N/NC(=O)CCn2cnc(-c3ccccc3)c2-c2ccccc2)cc1 | -82.6 | 0 | 0 | ? | 0
O=C(O)CSc1nnc(-c2ccncc2)n1Cc1ccccc1 | 0 | 0 | 0 | - | 0
CC(=O)Nc1ccc(S(=O)(=O)N(C)C2CCN(C)CC2)cc1 | 0 | 0 | 0 | 0 | 0
O=C(N/N=C/c1cc([N+](=O)[O-])ccc1O)NC12CC3CC(CC(C3)C1)C2 | ? | 0 | 0 | 0 | 3.3µM
CCOC(=O)[C@H]1[C@H]2COc3ccc(Br)cc3[C@@H]2N2C(=O)CN(Cc3ccco3)C(=O)[C@@]12C | 0 | 32µM | - | ? | ?
O=C1Nc2cc(Cl)cnc2N2CCCC12 (stereo unspecified) | 0 | ? | 0 | 0 | 4.1µM
Cc1cccn2c(=O)c3cc(C(=O)NC4CCS(=O)(=O)C4)n(Cc4ccccc4)c3nc12 (stereo unspecified) | ? | 0 | 0 | 0 | 0
CC(OC(=O)C1CSC2(C)CCC(=O)N12)C(=O)Nc1ccc(F)cc1 (stereo unspecified) | 0 | 0 | - | 0 | 0
COC(C(=O)C(O)C(C)O)C1Cc2cc3cc(OC4CC(OC5CC(O)C(O)C(C)O5)C(O)C(C)O4)c(C)c(O)c3c(O)c2C(=O)C1OC1CC(OC2CC(OC3CC(C)(O)C(O)C(C)O3)C(O)C(C)O2)C(O)C(C)O1 (stereo unspecified) | - | - | - | 0.06µM | 1.9µM
CCc1nn(CC(=O)NCCN2CCN(C)CC2)c(=O)c2cc3occc3n12 | -103.7 | 0 | 0 | 0 | ?
Cc1cccc(CN2C(=O)c3ccccc3S(=O)(=O)c3ccc(C(=O)NCCCN4CCCC4)cc32)c1 | 0 | 0 | - | 10µM | ?
CC1=C(C(=O)Nc2ccccc2C)C(c2cccnc2)n2nc(CCCO)nc2N1 (stereo unspecified) | 0 | 0 | 0 | 0 | -
CC(=O)NC(=S)Nc1ccccc1C(=O)NC1CCCCC1 | 0 | 0 | 0 | 0 | 8.3µM
COc1cccc(NS(=O)(=O)c2ccc3[nH]cc(C(=O)NC(C)c4ccccc4)c(=O)c3c2)c1 (stereo unspecified) | ? | 0 | - | - | -
COC(=O)c1ccccc1NC(=O)c1ccc(COc2cc(C)cc(C)c2)o1 | 0 | 0 | 0 | ? | 4.1µM
COc1cccc(C(=O)Nc2nc(-c3nnn(-c4cc(C)ccc4C)c3C)ns2)c1 | 0 | 0 | - | - | -
COC(=O)[C@@H]1C[C@@H]2CC[C@@H](O)C[C@@H]2N1Cc1ccccc1OS(=O)(=O)c1ccc(C)cc1 | 0 | 28µM | 0 | 10µM | ?
Cc1noc(C)c1-c1cncnc1NCc1cccnc1 | - | - | 0 | - | -
CC(=O)O[C@@H]1C[C@H]2C(C)(C)C(=O)C=C[C@]2(C)[C@H]2CC[C@@]3(C)[C@H](c4ccoc4)OC(=O)[C@H]4O[C@]43[C@@]21C | -79 | 0 | 0 | 1.7µM | 3.3µM
Cc1cc(C(F)(F)F)nn1CC(=O)NCc1ccccc1 | 0 | 0 | 0 | - | 7.4µM
CC(C)(C)C(=O)Nc1cc2nn(-c3ccccc3)nc2cc1Cl | -87.8 | 0 | 0 | - | 0
COc1ccc(CNC(=O)Cn2c(SCC(=O)Nc3ccc(C)c(C)c3)nc3ccccc32)cc1 | -67 | 0 | - | - | -
SMILES | HCMV inh | Sm TGR block | FBPA Giardia inh | Pf growth 48h | Pf growth 96h
O=C(NCC(c1ccco1)S(=O)(=O)c1cccs1)c1ccc(Cl)cc1 (stereo unspecified) | 0 | 14.1µM | - | - | -
CCN1CCN(Cc2cc(=O)oc3ccc(Cl)cc23)CC1 | 0 | 0 | 0 | 0 | 0[5.75 µM]
Cc1ccc(S(=O)(=O)N2CCC(C(=O)NCCCn3ccnc3)CC2)cc1 | 0 | ? | - | 0 | 0
O=C1NC(=O)C2(C=C(c3ccccc3)C(O)(c3ccccc3)C2)N1 (stereo unspecified) | 0 | - | - | - | -
COC(=O)C1=C(C(=O)OC)[C@]2([C@@H]3CC=CCN[C@@H](Cc4ccccc4)C(=O)N3Cc3ccccc3)C=C[C@H]1O2 | 0 | - | - | - | -
Cc1ccc(CNC(=O)C(=O)NCCCn2ccnc2)cc1 | -67 | - | - | - | -
Cn1c(=O)n(Cc2ccc(Cl)cc2)c(=O)c2c1nc1n2CCN1Cc1ccco1 | -86 | 0 | 0 | ? | 13µM
CCCn1c(C2CCCN2c2nc(-c3cccc(Br)c3)cs2)nc2ccccc21 (stereo unspecified) | ? | 0 | 0 | ? | 1.9µM
O=C1NC(c2ccccc2)C(C(=O)c2cccs2)=C1O (stereo unspecified) | 0 | 0 | 0 | 0 | 11.7µM
COC(=O)[C@@]1(Sc2ccc(C)cc2)CC(=O)N[C@@H]1c1ccco1 | 0 | - | - | - | -
N#C/C(=C\c1c(N2CCOCC2)nc2ccccn2c1=O)S(=O)(=O)c1ccccc1 | 0 | 0 | 0 | 0 | 0
Cc1ccc(Cn2nnc3c(=O)[nH]c(C4CCN(C(=O)c5cccs5)CC4)nc32)cc1 | - | 0 | 0 | 13µM | 0[5.75 µM]
O=C(Nc1cc(Cl)ccc1Cl)c1ccco1 | 0 | 0 | 0 | 0 | 0
Cc1ccc2oc(C(=O)Nc3ccc(S(=O)(=O)Nc4ncccn4)cc3)cc(=O)c2c1 | 0 | 0 | - | - | -
CNC[C@H]1Oc2ccc(NC(=O)Nc3ccccc3)cc2CC(=O)N([C@H](C)CO)C[C@H]1C | 0 | - | - | - | -
CC(Oc1ccc(Br)cc1)C(=O)Nc1ccc(N2CCOCC2)cc1N1CCOCC1 (stereo unspecified) | 0 | 0 | - | 11.7µM | 10.4µM
CN(C)c1ncc2nc(-c3cccc(C#N)c3)c(=O)n(C[C@H]3CCCO3)c2n1 | - | - | 0 | - | -
COc1ccccc1OCC(=O)N1CCN(S(=O)(=O)c2ccc(Cl)cc2)CC1 | 0 | 0 | - | ? | ?
COc1ccc(S(=O)Cc2ccc(C(=O)NCc3cccc(OC)c3)o2)cc1 (stereo unspecified) | 0 | 25.1µM | - | 0 | 0
CN(C(=O)c1c(O)c2ccccc2n(C)c1=O)c1ccccc1 | - | - | 0 | 0 | 0
CC(C)(C)c1ccc(S(=O)(=O)N2CCC(c3ccncc3)CC2)cc1 | -83 | 0 | - | - | -
COc1ccc(CNC(=O)CCN2C(=O)[C@@H]3Cc4ccccc4CN3C2=O)cc1 | 0 | 0 | - | 0 | ?
O=C(Nc1ccccc1)C(=O)Nc1ccc2c(c1)N(C(=O)C1CC1)CCC2 | 0 | 0 | - | 0 | 0
O=C(NCc1ccco1)c1ccc2c(c1)N(Cc1ccccc1)C(=O)c1ccccc1S2(=O)=O | 0 | 0 | - | - | -
CCCCCOc1ccc(NC(=O)C(=O)NCCCn2ccnc2)cc1 | 0 | 0 | 0 | 0 | -
SMILES | HCMV inh | Sm TGR block | FBPA Giardia inh | Pf growth 48h | Pf growth 96h
C=CCNC(=S)NCc1cccnc1 | ? | 0 | 0 | 0 | 0
Cc1ccc(C(=O)Nc2c(C(=O)Nc3ccc(C)c(C)c3)sc3nc(C)cc(C)c23)cc1 | -107 | 0 | - | - | -
CN(C)CCC(=O)c1cccc(Br)c1 | 0 | 0 | 0 | 0 | 0[5.75 µM]
COc1ccc(Cl)cc1NC(=O)CSc1nnc(Cc2cccn2C)n1-c1ccc(F)cc1 | 0 | 0 | 0 | 13µM | ?
CCC(=O)O[C@@H]1CC(=O)O[C@H](C)CC=CC=C[C@@H](O)[C@H](C)C[C@H](CC=O)[C@H](O[C@H]2O[C@H](C)[C@@H](O[C@H]3C[C@@](C)(O)[C@@H](OC(=O)CC)[C@H](C)O3)[C@H](N(C)C)[C@H]2O)[C@H]1OC | - | 25.1µM | 0 | ? | 0.828µM
CCOc1cc(CNc2ncnc3nc[nH]c23)ccc1OC | 0 | 0 | 0 | 0 | 0
CCn1c(SCC(=O)c2ccc3ccccc3c2)nnc1-c1ccco1 | 0 | 32µM | 0 | ? | -
COc1c(C)cc(C(=O)C2CCCN(Cc3cccc4nccnc34)C2)cc1C (stereo unspecified) | ? | 0 | 0 | ? | ?
